Source: PubChem BioAssay AID624491 (Broad Institute, 2012)
In all, about 1,800 compounds went through this assay and about 1,400 (78%) were called active. Roughly 2% stayed inconclusive and do not appear here.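 Rule for the calls: active = fitted curve crossing a set activation limit at or below the highest valid dose tested; inconclusive = flat fit at 30 to 70% activation, or poor fit; inactive = the rest, including signal decreases.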 So high a share suggests a set chosen from earlier hits. Only a sample is shown. Potency and affinity values are given separately.

test: blockers of NLG process in reporter cells – D54 ERlucT cells, luminescence, cherry-picks, dose response (AID 624491); conditions: D54 ERlucT glycosylation luciferase reporter, 24 h, 100% = twice neutral-control luminescence; series mostly up to 19.5 µM;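 note: signal gain reflects blocked N-linked glycosylation of a luciferase reporter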

Activation (NLG inhibition), inactive:
Cc1nnc2ccc(-c3ccc(NC(=O)c4ccco4)cc3)nn12
O=C(COc1ccc(/C=N/NC(=O)c2cc3ccccc3o2)cc1Cl)Nc1ccccc1
CC(=O)c1ccc(Nc2c3c(nc4ccccc24)CCCC3)cc1
COc1cc(Nc2c3ccccc3nc3ccccc23)cc(OC)c1OC
COc1ccc(NC(=O)CSc2nc3ccsc3c(=O)n2Cc2ccccn2)c(OC)c1
CCn1cc2nc(SCC(=O)Nc3ccc(OC)cc3OC)n(Cc3ccc(OC)cc3)c(=O)c2n1
COC(=O)c1cccc(Nc2c3c(nc4ccccc24)CCC3)c1
CCN(c1ccccc1)S(=O)(=O)c1ccc(N)c(OC)c1
c1ccc(CCNc2nc(-c3ccccn3)nc3ccccc23)cc1
COc1cccc(C2=NOC(C(=O)NCc3ccco3)C2)c1 (stereo unspecified)
COc1ccc(C2=NOC(C(=O)NCc3ccco3)C2)cc1OC (stereo unspecified)
COc1cc(CNc2ccc(O)cc2)cc(Br)c1OCc1ccccc1
COc1cc(C(=O)OCC(=O)c2cc(C)n(C)c2C)cc(OC)c1OC
COc1cc(C(=O)OC2CCCCC2=O)cc(OC)c1C (stereo unspecified)
CN(C)CCCN(C(=O)c1ccc(S(=O)(=O)N2CCc3ccccc3C2)cc1)c1nc2ccc(F)cc2s1
Cc1ccc(S(=O)(=O)N2CCCCC2CCNC(=O)C(=O)NCc2ccco2)cc1 (stereo unspecified)
O=C(CSc1ncnc2nc[nH]c12)c1ccc([N+](=O)[O-])cc1
CCOC(=O)/C=c1/s/c(=C\c2c(OC)ccc3ccccc23)c(=O)n1CC(=O)NCC1CCCO1 (stereo unspecified)
CCOC(=O)c1[nH]c(C)c(C(=O)Nc2cccc(Cl)c2C)c1C
Cc1ccc2c(CNCc3ccccc3)cc(=O)oc2c1
CCOC(=O)n1c(=O)n(Cc2ccc(OC)cc2)c2ccccc21
FC(F)(F)c1nnc2c(Sc3ccc(Cl)cc3)nc3ccccc3n12
CC(=O)c1cccc(-c2ccnc3c2CC(C(=O)NCCc2ccccc2)O3)c1 (stereo unspecified)
Cc1[nH]c2ccc(C(=O)OC(C)C(=O)NCc3ccccc3)cc2c1C (stereo unspecified)
COc1ccc(-c2cc(-c3ccccc3)c(C#N)c(S(C)=O)n2)cc1 (stereo unspecified)
C/C(CC(=O)NCc1ccc(Cl)cc1)=N\NC(=O)COc1ccc(C)cc1Br
CC(=O)N1N=C(c2ccccc2)OC1c1ccc([N+](=O)[O-])s1 (stereo unspecified)
CC1CN(C(=O)/C=C/c2ccc([N+](=O)[O-])s2)CC(C)O1 (stereo unspecified)
CCOC(=O)c1c(C)c(C(=O)Nc2ccc(N(C)C)cc2)c(C)n1CC
Cc1ccc(Nc2nc(-c3cccnc3)nc3ccccc23)cc1
CC(Nc1nc(-c2cccnc2)nc2ccccc12)c1ccc(F)cc1 (stereo unspecified)
O=C1c2ccccc2C(=O)C12OC2c1ccc(Cl)cc1Cl (stereo unspecified)
Cc1ccc2nc(SCC(=O)Nc3ccc4sc(C)nc4c3)c(C#N)cc2c1
CCCCCCCCCCn1c2c(c(=N)c3c1CCC3)CCC2
CCCn1c(=N)n(CC(=O)c2ccc([N+](=O)[O-])cc2)c2ccccc21
Cn1c(Cl)cnc1C1CC(=O)c2cc(Cl)ccc2O1 (stereo unspecified)
COc1ccc(OC)c(/C=C/c2ccc3cccc(O)c3n2)c1
COc1ccc(NC(=O)c2cccc(Oc3ccccc3)c2)cn1
Cn1c(SCC(=O)c2ccccc2)ncc(C(=O)Nc2ccc(F)cc2)c1=O
Cn1c(SCC(=O)c2ccccc2)ncc(C(=O)Nc2ccccc2)c1=O
CCOc1ccc(Nc2nnc(SCc3nc4ccccc4c(=O)[nH]3)s2)cc1
CC1=Nc2cc(C(=O)NCC3CCCO3)ccc2Sc2ccc(Br)cc21 (stereo unspecified)
CC1(C(=O)NCc2cccs2)Cc2c(-c3ccc(C(N)=O)cc3)ccnc2O1 (stereo unspecified)
CC1(C(=O)NCc2ccccc2)Cc2c(-c3ccc(C(N)=O)cc3)ccnc2O1 (stereo unspecified)
CC(=O)Nc1ccc(-c2ccnc3c2CC(C)(C(=O)NCc2ccco2)O3)cc1 (stereo unspecified)
O=C(NCCN1C(=O)S/C(=C\c2cccc(Cl)c2Cl)C1=O)C1=COCCO1
CC[C@@H]1CC=C[C@H]2[C@H]1C(=O)N(Cc1ccccc1)[C@H]2c1ccoc1
c1ccc2[nH]c3cc4ncnc4cc3nc2c1
NS(=O)(=O)c1ccc(N=Nc2c(O)[nH]c3ccc(Br)cc23)cc1
COc1ccc(CN(C)c2ncnc3sccc23)c(OC)c1OC
CCc1ccccc1NC(=O)Cn1nnc(C(=O)NCc2cccs2)c1N
COc1ccc(C(=O)/C=C/c2ccccc2F)c(OC(=O)c2ccc([N+](=O)[O-])cc2)c1
O=C(NCc1ccc2c(c1)OCO2)c1cc([N+](=O)[O-])ccc1N1CCOCC1
CC1=C[C@@H](C)[C@@H](c2ccc(C(F)(F)F)cc2)OC1=O
O=C(COc1ccc2c(-c3ccccc3)cc(=O)oc2c1)N[C@@H](Cc1c[nH]c2ccc(O)cc12)C(=O)O
COc1ccc2c(c1)c1ccc3c(c1n2C)C(=O)C=CC3=O
COc1cc2c(cc1OC)C(c1ccccc1)N(C(=O)CCl)CC2 (stereo unspecified)
COc1ccc(CC(=O)NCc2ccccc2)cc1
COc1ccc(NS(=O)(=O)c2cc(NC(=O)c3nn(C)c(=O)c4ccccc34)ccc2OC)cc1
COc1cc2nc(NC(=O)c3ccccc3)sc(=O)c2cc1OC
COc1ccc(C(=O)c2sc(Nc3ccccc3)nc2N)cc1OC
COc1ccccc1N(C)S(=O)(=O)c1ccc(C(=O)OCC(=O)N2CCC2)cc1
CC1CN(C(=O)c2cc(-c3ccc(Cl)s3)nc3ccccc23)CC(C)O1 (stereo unspecified)
O=C(c1cc(-c2cccs2)nc2ccccc12)N1CCN(c2ccccc2)CC1
O=C(N/N=C/c1ccc2c(c1)OCO2)c1sc2cc(Cl)ccc2c1Cl
Oc1[nH]c(N=C2N=c3ccccc3=N2)c2ccccc12
COc1cc(/C=C2/C(=O)N(C)C(=S)N2C)ccc1OCc1cccc(F)c1
C(=N\Nc1nc2ccccc2[nH]1)/c1c[nH]c2ccccc12
O=C(c1cccc([N+](=O)[O-])c1)N1CCN(c2cccc(Cl)c2)CC1
CCOC(=O)N1CCN(C(=O)c2cccc(N3C(=O)NC4CC3(C)Oc3ccc(Cl)cc34)c2)CC1 (stereo unspecified)
CCOc1ccc(C(=O)Nc2cc(-c3nc4ccccc4[nH]3)ccc2Cl)cc1[N+](=O)[O-]
Cc1c(Cl)ccc2c(C(=O)Nc3cc(C(C)(C)C)on3)cc(-c3ccccn3)nc12
O=C1COc2ccc(C(=O)/C=C/c3ccccc3)cc2N1
O=C(Cc1ccc(Cl)cc1)Nc1ccccc1N1CCN(C(=O)c2ccccc2)CC1
COc1ccc(N2CC(C(=O)Nc3cc(C(F)(F)F)ccc3N3CCCC3)CC2=O)c(OC)c1 (stereo unspecified)
NC(=O)[C@H]1CC2(CC(c3cccc(NC(=O)COc4ccc(Cl)cc4)c3)=NO2)CN1C(=O)C(c1ccccc1)c1ccccc1 (stereo partly specified)
O=C(COc1ccc(Oc2ccccc2)cc1)NCc1cn2ccccc2n1
O=C(c1ccc(Cl)cc1)C(CN1CCCCC1)c1ccccc1 (stereo unspecified)
Cc1cc(=O)oc2cc(OCC3CC(c4ccccc4)=NO3)ccc12 (stereo unspecified)
COc1cc(/C=C/C(=O)c2ccc3c(c2)OCCO3)cc(OC)c1OC
CCOc1cc(/C=C/C(=O)c2ccc(C)cc2)ccc1OCC(=O)N(C)C
CC(=O)Nc1ccc(/C=C/C(=O)c2ccc3c(c2)OCCO3)cc1
O=C(/C=C/c1ccncc1)c1ccc2c(c1)OCCO2
O=C(C=Cc1ccc2c(c1)OCO2)C=Cc1ccc2c(c1)OCO2
C=CCOc1ccc(C2C(C#N)=C(N)N(Nc3ccccc3)C3=C2C(=O)CCC3)cc1OC (stereo unspecified)
Cc1cc(OC(C)C)nc(NCc2ccccc2)n1
COc1ccc(Cn2c(=O)cc(N)n(-c3ccccc3C)c2=O)cc1
Cn1c(N)c(C(=O)COC(=O)c2cc(S(=O)(=O)N3CCOCC3)ccc2F)c(=O)n(C)c1=O
CCCCCCCCCCCCCCCC[n+]1ccc(/C=N/O)cc1
Cc1ccc(OCCOC(=O)c2c(-c3ccccc3)noc2C)cc1
Cc1cc(C)c(C)c(OC(=O)c2sc(Cl)nc2C)c1
COc1ccc(C(=O)c2sc(Nc3ccccc3)nc2N)cc1
CN(C)c1ccc(/C=N/NC(=O)c2ccccc2Cl)cc1
Cc1cc2cc(CNC(=O)Cc3cccs3)ccc2n1C
CCOc1ccc(Nc2nc(Cc3nnc(SCC(=O)NCc4ccco4)n3CC)cs2)cc1
Cc1ccc(Cc2c(C)nc3nc(SCC(=O)NCc4ccco4)nn3c2C)cc1
S=c1[nH]nc(-c2cc(-c3ccccc3)n[nH]2)n1/N=C/C(Br)=C/c1ccccc1
COC(=O)CC1COc2ccccc2N1S(=O)(=O)c1ccc(OC)cc1 (stereo unspecified)
COc1ccc(F)cc1C1=CC(=O)C[C@H](c2ccc3c(c2)OCO3)C1
CN1CC(=O)N2C(c3ccc(Cl)cc3)c3[nH]c4ccccc4c3C[C@H]2C1=O (stereo partly specified)
CCc1ccc(/C=N/NC(=O)c2cc(-c3ccncc3)nc3ccccc23)s1
COc1cc(N=Nc2cccc(S(N)(=O)=O)c2)c2ccccc2c1N
Oc1ccc(NCc2cccs2)cc1
OCC1OC(n2cnc3c(=S)nc[nH]c32)CC1O (stereo unspecified)
O=C(Nc1c(Cl)ccc2nsnc12)c1ccc([N+](=O)[O-])o1
Cc1ccc2nsnc2c1NC(=O)c1ccc([N+](=O)[O-])o1
